The whole screen tested about 69,000 compounds, of which about 950 (1.4%) showed an effect of 50% or more. What follows is part of a selection rich in strong results, with near analogues and random picks from the rest.
Each molecule was assayed on Mycobacterium tuberculosis (assay: Cornell M. t heat shock assay; note: in the data most compounds retested in dose-response had high values).
Assay type: functional, organism-based
Parameters: dose or concentration left out as unconfirmed

Row | SMILES | Percent Effect
1 | O=C(NCCc1cccc(Cl)c1)C1CCOCC1 | -3.977%
2 | CC(C)C[C@H](N)COc1cccc(F)c1Oc1ccc(Cl)cc1 | 105.7%
3 | O=C(O)Cn1ccc(=O)c2ccc(Cl)cc21 | -0.616%
4 | O=C(O)CC(O)(CC(=O)O)C(=O)O.c1ccc([C@@H]2CN(Cc3cccnc3)C[C@H]2c2cc[nH]n2)cc1 | -3.502%
5 | O=c1[nH]c(CCN2CCCCC2Cn2cccn2)nc2ccccc12 (centres undefined) | 29.01%
6 | Cc1ccccc1CNC(=O)Cc1c(C)nc2cc(=O)[nH]n2c1C | 17.46%
7 | Cc1noc(C)c1CN1CC[C@H]2[C@H]1CCN2CC1CCOCC1.O=C(O)C(F)(F)F.O=C(O)C(F)(F)F | -9.429%
8 | CC(=O)NCCNc1nc(-c2ccccn2)nc2c1c(C)nn2C | -12.81%
9 | Cl.O=C(c1cccnc1)N1CCC2(CC1)CNc1c(F)cccc12 | 4.233%
10 | Cl.Cl.Clc1cccc(C[C@@H]2NCCC[C@@H]2Nc2ccccc2)c1 | 104.8%
11 | COCc1nc2cc(NCc3ccncc3)ccc2o1 | 47.84%
12 | COCc1nc(-c2ccnc(N3CCNCC3)n2)no1.Cl.Cl | 24.05%
13 | Cl.O=C(O)CN1CCC(C(F)(F)F)CC1 | 11.41%
14 | O=C(O)C(F)(F)F.O=S(=O)(C1CC1)N1CCO[C@@H]2CC(COCc3cccnc3)C[C@H]21 (some centres undefined) | 22.38%
15 | Cc1cccc(CNC(CN2CCN(C)CC2)c2ccccc2)c1 (centres undefined) | -9.551%
16 | Cc1n[nH]cc1CNC(C(=O)N1CCCCC1)c1ccccc1 (centres undefined) | -8.652%
17 | Cc1ccc(C(=O)N2CCC3(CC2)CN(c2ccccn2)CCO3)cc1.O=C(O)C(F)(F)F | -9.264%
18 | CC(C(=O)N1CCCC1)n1nc(-c2cccs2)cc(N)c1=O (centres undefined) | -4.273%
19 | CCc1ncc(C(=O)N2CC[C@@H]3CC[C@H](C2)N3C)cn1 | -16.81%
20 | COc1c(CNC(c2ccccc2)c2ccc(F)cc2)c(C)nn1C (centres undefined) | -7.995%
21 | CN(C)[C@@H]1CCN(C(=O)c2ccccn2)[C@H]1Cc1cnn(C)c1 | 76.59%
22 | NC[C@H]1CC[C@H](C(NC(=O)c2cccc(F)c2)c2ccccn2)CC1 (some centres undefined) | 107.2%
23 | Cc1cc2cccc(NC(=O)N3CC[C@@H]4CC[C@H](C3)N4C)c2o1 | 25.84%

Row | SMILES | Percent Effect
24 | Cl.O=C(NC1CCCC1)c1cc(C2CCCNC2)n[nH]1 (centres undefined) | 2.974%
25 | Oc1ccc([C@H]2Oc3cc(O)cc(O)c3C[C@@H]2O)cc1 | -4.634%
26 | Cn1cc(C(=O)NCc2cn3c(n2)CN(CC2CCOC2)CC3)cn1.O=C(O)C(F)(F)F.O=C(O)C(F)(F)F (centres undefined) | -28.66%
27 | Cc1ncc(CN(Cc2ccccn2)Cc2ccccc2Cl)n1C.O=C(O)CC(O)(CC(=O)O)C(=O)O | 34.76%
28 | Cc1cnccc1-c1cnn(CCNC(=O)c2cccnc2)c1C1CC1.Cl | -20.8%
29 | CCCN(C(=O)c1cnccn1)c1nc2c(s1)CCc1c-2cnn1C | -8.207%
30 | O=C(CC1CCCC1)N1C[C@H](Oc2cccnc2)[C@H]2OCCC[C@H]21.O=C(O)C(F)(F)F | 0.71%
31 | CN(Cc1ccncc1)Cc1nccn1Cc1ccccc1 | 6.234%
32 | CCN1C[C@H]2[C@@H](C1)N(C(=O)Cc1ccsc1)CC[C@H]2OC.O=C(O)C(F)(F)F | -3.863%
33 | CCNC(c1ccc(Br)cc1)c1cccnc1 (centres undefined) | 0.8227%
34 | CC1c2ncc(CN3CCN(C)CC3)n2CCN1Cc1ccsc1.O=C(O)C(F)(F)F.O=C(O)C(F)(F)F.O=C(O)C(F)(F)F (centres undefined) | -30.83%
35 | Cc1ccc(C(=O)Nc2nc(C)no2)cc1 | 75.29%
36 | CCN1CC2(CC1=O)CN(Cc1ccsc1)CCN(C(=O)C(C)C)C2.O=C(O)C(F)(F)F (centres undefined) | -8.211%
37 | Cc1cccc(NC(=O)N2CCCn3cnc(CN(C)C(C)C)c3C2)c1.O=C(O)C(F)(F)F | -43.51%
38 | Cc1cnn(CC2CCCN2Cc2nc3ccccc3n2C)c1 (centres undefined) | 101.1%
39 | O=C(O)C(F)(F)F.O=C(c1ccc[nH]1)N1CCCn2c(CNC3CCC3)nnc2C1 | 92.9%
40 | Cc1nn(C)c(Cl)c1CNCc1cccnc1N1CCN(C)CC1.Cl | -22.17%
41 | O=C(CCn1c(=O)oc2ccccc21)NCC(O)c1ccccc1 (centres undefined) | 71.18%
42 | CCCN(C(=O)c1cnc(C)cn1)c1nc2c(s1)CCc1c-2cnn1C | -19.73%
43 | O=C(Nc1cccnc1)[C@H]1C[C@@H]2CN(S(=O)(=O)C3CC3)C[C@H]1O2 | -11.95%
44 | CC(=O)N1CCC2(CC1)CN(C(=O)[C@@H]1CSCN1)c1ccc(Cl)cc12.O=C(O)C(F)(F)F | 52.14%
45 | COc1ccc(NC(=O)N(CCO)Cc2ccsc2)c(OC)c1 | -10.14%
46 | CC(C)Nc1nc(N2CCCC2)nc2c1CN(C(C)C)CC2 | 101.9%

Row | SMILES | Percent Effect
47 | c1ccc(OCCNCc2cccs2)nc1 | -4.17%
48 | NC(=O)C(NC(=O)c1ccc(NC2CC2)nc1)c1ccccc1 (centres undefined) | -7.076%
49 | COCC(=O)N1CCCC1c1ccnc(Nc2cnccn2)n1 (centres undefined) | -1.39%
50 | c1ccc(-c2nc(CN3CCc4c(ncn4C4CC4)C3)cs2)cc1 | 62.99%
51 | CC(C)c1n[nH]c(C(=O)Nc2ccccn2)c1Br | -0.4918%
52 | CC(C)c1cc(CN2CCC(N)CC2)no1 | -1.347%
53 | CC(C)NC(=O)[C@@H]1C[C@@H]2CCN(Cc3ccoc3)C[C@H]2O1.O=C(O)C(F)(F)F | 43.76%
54 | CN(Cc1cccnc1)c1nc(-c2ccccn2)nc2c1CCNCC2 | 7.828%
55 | Cc1oncc1C(=O)NCc1cc(=O)n2c(n1)CN(CC(C)C)CCC2.O=C(O)C(F)(F)F | -11.26%
56 | CCNC(=O)c1ccnc(N2CCCC(COc3ccccc3C)C2)c1 (centres undefined) | -1.28%
57 | Cc1nc(CN2C[C@@H]3CN(C(=O)c4cccn4C)C[C@@H]3C2)cs1.O=C(O)C(F)(F)F | -44.62%
58 | CN(C)C(=O)N1CCN(c2ccc3ccc(C(=O)NC4CC4)cn23)CC1 | -6.605%
59 | CCc1cc(NCCNc2ccncc2C)n2nc(C)c(C)c2n1 | 10.67%
60 | Cc1cccc(CN2CCC3(CC2)CN(c2cnn(C)c2)C(=O)CO3)n1.O=C(O)C(F)(F)F | -22.92%
61 | CC(C)NC(=O)N1C[C@H](OCc2cccnc2)[C@H]2COC[C@H]21.O=C(O)C(F)(F)F | 2.427%
62 | CC(NC(=O)NCCCN1CCCCCC1)c1nncn1C (centres undefined) | 12.17%
63 | Cc1cs/c(=N/C(=O)c2csc(NCC(C)C)n2)[nH]1 | 102.2%
64 | CN(Cc1ncc(C(C)(C)C)o1)CC1CCCN1c1cccnn1 (centres undefined) | 66%
65 | Cc1noc(NC(=O)c2ccc(Br)cc2)n1 | 103.7%
66 | C=Cc1ccc(CN2CCCC3(CNC(=O)c4ccccc4O3)C2)cc1 (centres undefined) | -6.668%
67 | CSc1ccccc1C(=O)N1C[C@H]2CC[C@@H]1CN(C(=O)C1CCC1)C2 | 6.914%
68 | Cc1cc(NC2CCCN(Cc3ccc(F)cc3)C2)n2nc(C)cc2n1 (centres undefined) | 55.79%
69 | N#Cc1ccc(C(=O)N2CC[C@H]3[C@H]2CCN3CC2CCOCC2)cc1.O=C(O)C(F)(F)F | -36.11%

Row | SMILES | Percent Effect
70 | CC(C)C[C@H](N)COc1cccc(F)c1Oc1ccccc1 | 5.666%
71 | Cc1cnn(CCNCc2csc(-c3cccs3)n2)c1 | 25.75%
72 | CCN(CC)CCn1c(NC(=O)c2scnc2C)nc2ccccc21 | 46.93%
73 | CN1CCOCC2(CCCN(C(=O)Cc3ccncc3)C2)C1.O=C(O)C(F)(F)F (centres undefined) | -28.6%
74 | CS(=O)(=O)CCn1ccc(NC(=O)Cc2ccccc2Cl)n1 | -16.05%
75 | Cc1noc(C)c1CN1C[C@@H]2COC[C@H](C(=O)N3CCCCO3)[C@@H]2C1.O=C(O)C(F)(F)F | 10.78%
76 | Cc1nc(-c2ccc(F)c(F)c2)cc(C2CCNCC2)n1.Cl | -7.049%
77 | CC(Cn1cccn1)NCc1nc(-c2ccccn2)no1 (centres undefined) | -7.12%
78 | Cc1ncnc(N2CCCN(c3nc4ccccc4s3)CC2)c1C | 10.22%
79 | Cc1n[nH]c(C)c1CCC(=O)N[C@@H]1CCC[C@@H](Oc2ccccc2)[C@@H]1O | -15.12%
80 | COc1c(CNC2CCCOc3ccccc32)c(C)nn1C (centres undefined) | -2.184%
81 | CC(C)N1CCc2c(C(=O)N3CCOCC3)nn(C)c2C1.O=C(O)C(F)(F)F | 1.567%
82 | COCC1CN(CC2CC2)Cc2nccn2C1.O=C(O)C(F)(F)F (centres undefined) | -7.797%
83 | CN(C)C(c1ccccn1)[C@H]1CC[C@H](CNC(=O)C2CCCC2)CC1 (some centres undefined) | 5.9375%
84 | Cc1ccc(CN(C)C(=O)c2n[nH]c(N)c2-c2ccccc2)o1 | -6.81%
85 | Cc1cc(C)n(C2CCN(Cc3nc4ccccc4n3C)CC2)n1 | -15.39%
86 | CCc1ccc(CN(C)Cc2nc(COc3ccccc3)no2)nc1 | 62.03%
87 | CC(Sc1nncn1C)C(=O)NCCCOc1ccc(F)cc1 (centres undefined) | 9.016%
88 | CCOCCCn1c(NC(=O)c2cnc(C)s2)nc2ccccc21 | -7.023%
89 | CCNC(=O)CCc1c(C)nc2cc(O)nn2c1C | 0.7588%

Source: ChEMBL document CHEMBL3988442, “University of Dundee, Small-Polar-MMV Screening Library” (2021)
